Measurements as given in the OligoGym collection.

Each sequence was assayed against DEXI (assay: pooled miR-30 sensor sort-seq; sequence = guide strand). Settings: shRNA.

First: TAGAGGGCAGCAGCGGCGGCGG
Second: TAACCTGAAATGAAGGAGCGAG
The sensor-assay potency score (higher = more potent) of the first is lower: -1.83 for the first, -0.355 for the second.

Going from TTCCTGTAAACATCCATCGCAG to TACAGGATCAGCACATTGACGA, the sensor-assay potency score (higher = more potent) rises from -0.501 to 0.243.

Each sequence was assayed against DGKE in the same assay as above. Settings: shRNA.

Going from TTTGACAGTAATCATTTCCTTT to TTGAACTTTCCATCGATCTAGT, the sensor-assay potency score (higher = more potent) rises from -0.513 to 0.305.

First: TGAACATGTATCTACTTGCGTG
Second: TTTGTTACTTGAACTTTCCATC
The sensor-assay potency score (higher = more potent) of the first is lower: -0.503 for the first, -0.49 for the second.

Compared with TTACTTGAACTTTCCATCGATC, TTGCACTAAACAATCTTTGGTT is higher in sensor-assay potency score (higher = more potent): -0.458 for the first, 0.42 for the second.

Going from TTCTTGAGCATAATCTCCTTGC to TTTTGGATGAACATGTATCTAC, the sensor-assay potency score (higher = more potent) rises from -0.369 to -0.088.

First: TTAATTTGATCTTTCCACCCAC
Second: TTGACAGCCACACTGCTGCTTG
The sensor-assay potency score (higher = more potent) of the first is higher: 0.385 for the first, 0.0149 for the second.

With TTTAATTCCATCTGCTTCCATT the sensor-assay potency score (higher = more potent) was -0.836.

These sequences were tested against DGKH in the same assay as above. Settings: shRNA.

Compared with TTGCTCTACAGAAACCATCGGA, TTCATCTTCTATAATGTCCTTC is higher in sensor-assay potency score (higher = more potent): 0.0953 for the first, 0.785 for the second.

Compared with TTGTTGATAATCGAACTCCCAG, TGAACTTGTCTTCTGCTTCTGA is higher in sensor-assay potency score (higher = more potent): -0.448 for the first, 0.759 for the second.

Going from TAAATCAAACACCTGAGCCGGA to TAGAGGACTAACACAGAACGAA, the sensor-assay potency score (higher = more potent) falls from 0.112 to -0.365.

Going from TTTCTTTAAACTATTTGCCCGC to TATGTCATTATACTCCACCTGT, the sensor-assay potency score (higher = more potent) rises from -0.524 to -0.182.

Compared with TTGAATTTACACACTTCGCAGG, TACAGTTTCACATAGCGTCTTG is higher in sensor-assay potency score (higher = more potent): -0.529 for the first, -0.34 for the second.

First: TTTACCAGAATCACACTTCTGC
Second: TAACATTTTGTTGATAATCGAA
The sensor-assay potency score (higher = more potent) of the first is higher: 0.827 for the first, -0.475 for the second.

Each sequence was assayed against DHCR7 in the same assay as above. Settings: shRNA.

Compared with TATAGGTGGAGTCTTGGCCCAG, TGATACTTGTTCACAACCCCTG is higher in sensor-assay potency score (higher = more potent): -1.1 for the first, -0.124 for the second.

First: AACAGCTTGAAGTCAAACCACT
Second: TTGAAGTCAAACCACTTCCCGA
The sensor-assay potency score (higher = more potent) of the first is lower: -1.51 for the first, -0.639 for the second.

Compared with TTGTCGAAGATGATGGTGGGCG, TAGGAAGATGACGCTCGCCAGT is lower in sensor-assay potency score (higher = more potent): -0.346 for the first, -1.46 for the second.

Compared with TTGCCTGTGAATTTGCAGTCTC, TTGCTGTGGTGCCTCTGCCCAT is lower in sensor-assay potency score (higher = more potent): -0.449 for the first, -1.54 for the second.

First: TGAAGTCAAACCACTTCCCGAT
Second: TCAATGGTCTTCAGGTACCAGG
The sensor-assay potency score (higher = more potent) of the first is higher: -0.223 for the first, -1.35 for the second.

Compared with AAGTAGTAGACGATGAAGGGGG, TTGAAGAACAGCTTGAAGTCAA is higher in sensor-assay potency score (higher = more potent): 0.135 for the first, 0.748 for the second.

For TTGACCATGGCGAAGGTGGAGA, the sensor-assay potency score (higher = more potent) was -0.859.
